An excerpt weighted towards active compounds, which were near 1% of everything screened.
Sa RN4220 lethal: S. aureus RN4220 growth inhibition; OD600, 16 h; inhibition, % (test concentration not listed); 330,000 tested, 0.33% active; AID 1259311; in the data active = inhibition above about 85%;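 also: plate controls were untreated cells for no effect and reference antibiotic for full effect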
Sa ugtP lethal: growth inhibition of S. aureus ugtP deletion strain | S. aureus RN4220 ugtP deletion, OD600 growth, 16 h | growth inhibition, % (no concentration beside the values) | 330,000 tested, 0.54% active; in the data active = growth inhibition above about 68%;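 also: plate controls were untreated wells for no effect and antibiotic for full effect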
SSB-PriA inh: inhibitors of Klebsiella pneumoniae PriA binding to SSB C-terminal tail | AlphaScreen SSBct-PriA binding, biotinylated peptide | AID 1272365 | 430,000 tested, 0.6% active | inhibition, % at 33 µM; in the data active = inhibition mostly above about 37%, no sharp cut-off; inactive = mostly below about 20%;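 also: plate controls were negative control peptide for no effect and reference peptide for full effect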
* marks the source's active call; other numbers are inactive results; . = no result shown; ! = not confirmed by another sample.

SMILES | Sa RN4220 lethal | Sa ugtP lethal | SSB-PriA inh
C=C1COC(=O)N1c1ccc(C)cc1 | . | . | -4.0
Nc1nc(-c2ccccn2)nc(N)c1Cc1ccccc1F | 8.1 | 8.3 | 94.8*
Cc1cc(C(=O)CCl)c(C)n1CCc1ccc(F)cc1 | 21.0 | -1.9 | 7.0
O=C(NCCn1cnc(C2CCCC2)cc1=O)c1ccc(=O)[nH]n1 | . | . | -8.0
CCN1/C(=C/c2ccc3cc(C)ccc3[n+]2CC)Sc2ccccc21 | 100.1* | 100.5* | 42.6
O=C(Nc1nc(-c2ccccc2)cs1)c1ccc(N2CCOCC2)c([N+](=O)[O-])c1 | 16.0 | -11.0 | 19.9
CCOC(=O)C1Oc2ccccc2C(c2ccc(F)cc2)=C1C(=O)OC (stereo not drawn) | 2.9 | 70.7 | -39.4
COc1ccc(C2=NOC(CNC(N)=S)C2)cc1 (stereo not drawn) | 72.8 | 83.3* | -8.3
CN(C)CCCN(C(=O)c1cc(-c2cccs2)nc2ccccc12)c1nc2ccc(F)cc2s1 | 14.8 | -49.6 | 40.9*
O=C(Nc1nnc(-c2ccccc2)o1)c1ccc(Cl)cc1 | 96.0* | 99.2* | -8.7
O=[N+]([O-])c1ccc(/C=N\Nc2nc(-c3ccccc3)c3cc(Cl)ccc3n2)o1 | . | . | -25.0
CC1=C(C(=O)O)N2C(=O)C(NC(=O)c3ccccc3Cl)C2SC1 (stereo not drawn) | 9.0 | 11.8 | 1.3
O=C(O)c1ccc(NC2SC(=O)N(c3ccc(F)cc3)C2=O)cc1 (stereo not drawn) | . | . | -7.0
CC(C)(C)c1nc(NC(=O)Nc2ccccc2)sc1Br | 96.8* | 92.3* | -22.7
c1ccc(-c2nnc3sc(-c4ccco4)nn23)nc1 | . | . | 24.5
CCOC(=O)c1c(C)oc2c1c1c(c3ccccc32)OCN(Cc2cccnc2)C1 | 2.9 | -4.5 | -2.4
Cc1ccc(O[C@H]2CCN(C(=O)Cc3ccc(F)cc3F)C2)nn1 | . | . | -6.0
O=C(COc1ccc(Cl)cc1Cl)NC(=S)NCCC1=CCCCC1 | . | . | 4.0
CCn1cc(C(=O)O)c(=O)c2cc(F)c(N3CCN(C(=S)NC(=O)c4ccccc4Br)CC3)cc21 | 97.7* | 98.9* | -12.1
Cc1nn(CC(=O)NC2C(=O)N3C(C(=O)O)=C(CSc4nnnn4C)CSC23)cc1Br (stereo not drawn) | 100.0* | 99.3* | 0.6
CCn1nccc1C(=O)Nc1ccc(F)cc1 | . | . | 1.0
COc1ccc(C)cc1Nc1n[n+](-c2ccccc2)c(-c2ccc(OC)c(OC)c2OC)s1 | -6.0 | -20.2 | 5.4
O=C(NCC1CCN(Cc2ccccc2)CC1)C(=O)NC1CC1 | . | . | -13.0
Clc1cc2c(c3ncccc13)OCN(Cc1cccnc1)C2 | . | . | 101.0*
CCOC(=O)/C(=C/C=C1\Sc2cc(C)c(C)cc2N1CC)C(C)=O | 12.9 | 7.7 | 1.9
SMILES | Sa RN4220 lethal | Sa ugtP lethal | SSB-PriA inh
CC(=O)c1ccc(N2CCN(C(=O)c3ccc(-c4ccccc4)cc3)CC2)cc1 | 8.3 | 3.9 | -8.8
CC(C)(C)c1ccc(C(=O)N2CCNCC2)cc1 | 2.0 | 6.3 | 0.0
COC(=O)c1ccc(S(=O)(=O)c2ccc([N+](=O)[O-])cc2)cc1 | . | . | -6.7
COc1ccc(N=C2S/C(=C\c3cc(C)n(C)c3C)C(=O)N2C)cc1 | . | . | 38.8*
O=C(CSc1cccc2cccnc12)Nc1cccc([N+](=O)[O-])c1 | . | . | 88.0*
O=[N+]([O-])c1ccc(O)c(C=NNc2ccc(S(=O)(=O)O)cc2)c1 | 88.7* | 71.6 | -3.0
O=C(COc1ccc(Cl)cc1)NC[C@@H](c1ccco1)N1CCc2ccccc2C1 | . | . | -9.0
C#CCn1c(=NC(=O)CSCC(=O)NC2CCCCC2)sc2ccccc21 | . | . | 43.0*
CN(c1ccc(F)c(F)c1)S(=O)(=O)c1ccsc1-c1nc(-c2ccc(Cl)cc2)no1 | . | . | -6.0
O=C(CN1CCCc2ccccc21)N/N=C\C=C/c1ccccc1 | . | . | 39.0*
Cc1cc(S(=O)(=O)Nc2ccc3c(c2)N(C)C(=O)C(C)(C)CO3)ccc1F | . | . | 0.0
O=S(=O)(c1ccc(Cl)cc1)N1CCN=C1SCc1cccnc1 | 6.1 | 7.4 | -11.8
COc1cccc(CNCCc2c[nH]c3ccccc23)c1OCc1ccc(F)cc1 | -3.9 | -27.9 | 28.0
O=C(CSc1cccc2cccnc12)Nc1ccc(SC(F)F)cc1 | . | . | 85.3*
CC(=O)N1CCN(c2cc3c(cc2F)c(=O)c(C(=O)O)cn3C2CC2)CC1 | 98.2* | 99.2* | -1.0
O=C(NC(=S)Nc1ccc(S(=O)(=O)Nc2nccs2)cc1)c1ccc(F)c(F)c1 | 13.9 | 96.8* | -7.2
CC(C)Oc1ccc(C(=O)NCCn2ncc3c(=O)n(Cc4ccccc4)cnc32)cc1 | . | . | -33.0
CC1(C)[C@@H](O)CC[C@]2(C)[C@H]3C(=O)C=C4[C@@H]5C[C@@](C)(C(=O)O)CC[C@]5(C)CC[C@@]4(C)[C@]3(C)CC[C@@H]12 | . | . | -17.9
Cc1ccc([C@@H](O)CNC(=O)C2CCCC2)o1 | . | . | -10.0
CCn1nc(C(=O)Nc2nc3ccc(C(=O)OC)cc3s2)cc1C | . | . | 5.0
CCCCCCn1c(=O)c(C(=O)Nc2cccc(C)n2)c(O)c2ccccc21 | 4.8 | 6.9 | -15.9
O=C(Cc1ccccc1)Nc1cccc([N+](=O)[O-])c1 | -0.3 | -1.4 | -1.0
O=C(CSc1ccc(-c2ccccc2Cl)nn1)Nc1ccc2c(c1)CCC2 | . | . | -13.0
Cc1cc(C)cc(OCCNC(=O)c2ccc(S(=O)(=O)N3CCCC3)cc2)c1 | . | . | -5.0

Screening data: PubChem, several laboratories
